This is one part of a sample in which hits are shown more often than they occur.
G9a block = G9a (human) methyltransferase inhibition | G9a H3K9 monomethylation, AlphaScreen, 2 h | Potency, µM (highest dose often 102 µM), for inactives: at the top dose activity, negative = inhibition, usual class: inhibitors | hit rate 8.8% among 350,000 | AID 504332; note: % is set by controls: 0 for no effect and ±100 for the full control effect; nearly all actives have a fitted effect of over 75% in size
Target sequence (Q96KQ7 913-1193 limits assumed): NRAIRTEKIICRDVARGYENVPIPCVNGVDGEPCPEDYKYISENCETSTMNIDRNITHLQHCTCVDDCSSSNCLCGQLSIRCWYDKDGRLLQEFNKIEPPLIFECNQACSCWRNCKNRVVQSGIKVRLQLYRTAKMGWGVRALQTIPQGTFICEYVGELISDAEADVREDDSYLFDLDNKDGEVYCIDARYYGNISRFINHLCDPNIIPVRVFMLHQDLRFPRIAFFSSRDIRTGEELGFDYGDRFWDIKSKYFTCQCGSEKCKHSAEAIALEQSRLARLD
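Signal arises when biotinylated H3K9 peptide, once monomethylated, bridges streptavidin donor and antibody-captured acceptor beads. Enzyme at 20 nM was preincubated 15 min with test compounds; peptide 500 nM and SAM 20 uM then reacted for 2 h.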
VDR inh = inhibitors of human vitamin D receptor. VDR-SRC2-3 peptide fluorescence polarization, 2 h. hit rate 0.93% among 400,000. Potency, µM, for the others: max response, negative = inhibition, hits mostly inhibitors. P11473; note: % is set by controls: 0 for no effect and ±100 for the full control effect
Target sequence (P11473 whole entry, looked up): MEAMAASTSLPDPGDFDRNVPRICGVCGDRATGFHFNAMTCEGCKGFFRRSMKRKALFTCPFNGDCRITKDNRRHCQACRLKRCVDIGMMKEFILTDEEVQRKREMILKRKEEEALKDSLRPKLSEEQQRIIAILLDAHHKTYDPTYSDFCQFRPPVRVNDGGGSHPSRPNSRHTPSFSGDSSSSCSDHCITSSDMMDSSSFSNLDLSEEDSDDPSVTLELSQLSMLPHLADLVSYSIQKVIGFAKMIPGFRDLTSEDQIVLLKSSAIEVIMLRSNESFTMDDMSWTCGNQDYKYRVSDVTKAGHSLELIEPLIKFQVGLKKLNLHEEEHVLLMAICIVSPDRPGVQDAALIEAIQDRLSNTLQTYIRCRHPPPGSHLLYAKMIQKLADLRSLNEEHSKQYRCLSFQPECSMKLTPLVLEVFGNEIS
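Inhibition of the VDR/SRC2-3 peptide interaction is quantified by fluorescence polarization. Compounds (23 nl, pintool) incubate with the reagents for 2 hours at ambient room temperature.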
Sfp PPTase inh = blocks B. subtilis Sfp PPTase activity; Q9F4F7; Biochemical Sfp PPTase activity, qHTS; Potency, µM, inactives show largest response in the series, negative = inhibition, hits mostly inhibitors; hit rate 3.5% among 310,000; AID 1490;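 note: the enzyme is Sfp with the accession as filed and its product quenches rhodamine fluorescence; 0% = enzyme reaction without inhibitor and -100% = no enzyme wells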
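Step 1, compound plus 15 nM Sfp-PPTase, 15 min, room temperature. Step 2, add rhodamine-CoA (5 uM) and BHQ-2-YbbR (12.5 uM). Step 3, read 525/598 nm fluorescence at 0 and 30 min.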
ALOX12 inh = blocks human arachidonate 12S-lipoxygenase | P18054 | purified 12hLO, xylenol orange hydroperoxide absorbance | Potency, µM (doses to about 108 µM), inactives show at the top dose activity change, negative = inhibition, usual class: inhibitors | hit rate 1.1% among 580,000; note: % is set by controls: 0 for no effect and ±100 for the full control effect
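Purified human 12hLO (150 nM final) in 25 mM Hepes, 0.01% Triton X-100, pH 7.0 was preincubated 15 min at room temperature with compound. Then 40 uM arachidonic acid was added, 30 min. Hydroperoxide was read by Fe-XO absorbance ratio 573/405 nm.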
Glioma ERSR ind = inducers of ER stress response in human glioma cells; Potency, µM, inactives show top-dose activation, hits mostly activators; U87-MG GRP78 promoter luciferase reporter, 16 h; hit rate 0.02% among 420,000; note: series mostly up to about 76 µM; % of control where 0% means no effect; nearly all actives have a fitted effect of over 35% in size
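Stably transfected U87-MG human glioma cells carrying a GRP78-based luminescent sensor were seeded at 1000 cells/well, pin-dosed with compounds and incubated 16 h. Luciferase reagent was then added, and end-point luminescence was read after 10 min at room temperature.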
* hit, by the source's call; ? = inconclusive; . = not tested or not shown; [ ] = another dose, or the depositor's remark. Calls come from the whole dose curve; as a rule, active = well fitted curve in the direction sought with a large enough effect; inconclusive = small, poorly fitted or top-dose-only effect, or another doubt; inactive = no such curve, though single readings can be large; an effect the other way counts as inactive or inconclusive. Potency is the fitted concentration of half-maximal effect.

SMILES	G9a block	VDR inh	Sfp PPTase inh	ALOX12 inh	Glioma ERSR ind
COc1ccc(NS(=O)(=O)c2cc(NC(=O)c3cccnc3Cl)ccc2N2CCCC2)cc1	45µM*	-13%	9%	?	-2%
COc1ccc(NC(=O)c2ccc(NC(=O)c3cccnc3)cc2)cc1	.	.	.	?	0%
COc1ccc(-c2csc(NC(=O)c3ccco3)n2)cc1	14µM*	-5%	-14%	9%	-6%
O=C(COC(=O)c1ccc2c(c1)C(=O)N(Cc1ccncc1)C2=O)Nc1ccccc1[N+](=O)[O-]	-1%[59 µM]	-13%	-17%	14%	0%
Cc1cc(C)cc(OCCN(C)C(=O)Cc2c[nH]c3ccccc23)c1	.	.	.	3%	.
N#Cc1ccc(Cn2c(CN3CCOCC3)nc3scc(-c4cccs4)c3c2=O)cc1	.	.	.	1%	.
Cc1csc(Nc2ccccc2)[n+]1-c1ccccc1	10µM*	-5%	6%	-19%	-1%
N#Cc1ccc(C(=O)OCc2cccc(S(=O)(=O)N3CCOCC3)c2)cc1	14µM*	2%	.	-1%	-3%
N=c1n(CCN2CCCCC2)c2ccccc2n1CC(O)COc1ccccc1 (centres undefined)	14%[2.33 µM]	12%	17%	0%	-7%
Cc1ccc(S(=O)(=O)NC(=O)c2ccc(Br)o2)c(C)c1	-6%	-24%	14%	-8%	-2%
Cn1cnnc1SCC(=O)Nc1sc2c(c1C#N)CCCCC2	13µM*	0%	50µM*	?	-1%
Cc1ccc2c(c1)C(=C(C#N)C#N)C(=O)N2CCN1CCCCC1	.	12%	-18%	0%	-2%
c1ccc(-c2ccc3[nH]ccc3c2)cc1	-4%[0.501 µM]	6%	.	?	8%
Cc1ccc(S(=O)(=O)NCC(=O)N/N=C/c2ccc(Cl)cc2Cl)cc1	11%	10%	45µM*	?	-2%
COc1ccc(-c2csc(NC(=O)CN3C(=O)NC4(CCCC4)C3=O)n2)c(OC)c1	50µM*	-10%	.	-24%	-1%
CC(=O)Nc1ccc(NC(=O)C/C(C)=N/NC(=O)C(=O)Nc2ccc(C)c(Cl)c2)cc1	56µM*	-8%	5%	0%	-4%
O=C(c1cc([N+](=O)[O-])ccc1Cl)N1c2ccccc2Sc2ccccc21	8.9µM*	-6%	-11%	-10%	-2%
CNC(=O)CN1CCN(c2nc(-c3ccccc3)c3ccccc3n2)CC1	.	.	.	-3%	.
CCCCOc1cccc(C(=O)NC(=S)Nc2cccnc2)c1	?	-25%	-3%	-27%	-4%
COc1ccc(C(=O)c2coc3ccc(O)c(CN4CCCCC4)c23)cc1	25µM*	7%	6%	-4%	-3%
CCCNC(=O)N1CCN(S(C)(=O)=O)CC1	40µM*	4%	-7%	1%	-1%
O=C1/C(=C/c2ccc(O)c([N+](=O)[O-])c2)SC(=S)N1Cc1ccccc1	3.5µM*	-18%	8%	-18%	-2%
CCc1cc(=O)oc2c(C)c(OCC(=O)NCc3cccnc3)ccc12	.	.	.	-39%	.
CC1CCc2c(sc(Nc3nc4c(F)cccc4s3)c2C(N)=O)C1 (centres undefined)	10µM*	-29%	25µM*	45µM*	0%
CCN(CC)C(=O)Cn1cnc2c1c(=O)n(C)c(=O)n2C	56µM*	-4%	7%	?	-2%
SMILES	G9a block	VDR inh	Sfp PPTase inh	ALOX12 inh	Glioma ERSR ind
COc1cc(OC)cc(C(=O)NC(=S)Nc2ccc3c4c(cccc24)CC3)c1	?	16%	?	?	-5%
O=[N+]([O-])c1ccc(O)c(Nc2c([N+](=O)[O-])ccc3nonc23)c1	50µM*	-5%	-9%	?	-12%
CCOc1ccc(S(=O)(=O)NN=C2CCN(C(C)=O)CC2)cc1	50µM*	-22%	13%	7%	-1%
O=C(CNC(=O)c1ccco1)Nc1ccc2c(c1)OCCO2	15%[0.501 µM]	20%	.	5%	-10%
Cc1cccc(CS(=O)(=O)CC2Nc3ccc(C(=O)NCc4ccccc4)cc3NC2=O)c1 (centres undefined)	?	13%	.	14%	4%
CC(C)(C)CC(=O)NCCc1ccsc1	.	.	.	-4%	.
CCCN1CCC(N(CCc2ccccc2)Cc2ccccc2)CC1	-22%	-22%	2%	?	-2%
CC(C)/C=N/Nc1nc(-c2ccc(Br)cc2)cs1	-18%	1%	79µM*	-25%	2%
Fc1cccc(Cl)c1C1Nc2cccc3cccc(c23)N1	.	?	-15%	?	2%
O=C(CSc1ncc(-c2ccc(Br)cc2)o1)N1CCCCCC1	.	.	.	-38%	.
O=C(O)Cc1ccc2[nH]c3ccc(CC(=O)O)cc3c2c1	?	-11%	-4%	19%	-1%
CCOc1ccc(C2c3c(oc4ccccc4c3=O)C(=O)N2CCCN2CCOCC2)cc1 (centres undefined)	?	-3%	-3%	5%	2%
COc1ccc(NC(=O)CCc2ccccc2)cc1NC(=O)c1ccco1	17%[59 µM]	9%	-8%	12%	-4%
COc1ccc(CCNC(=O)c2ccc3nc(-c4ccco4)c(-c4ccco4)nc3c2)cc1OC	?	79µM*	10µM*	.	-6%
Clc1cc(Cl)c(N/N=C/C(Br)=C/c2ccccc2)c(Cl)c1	.	.	.	6.3µM*	.
Cc1ccc2c(=O)cc(C(=O)Nc3sc4c(c3C#N)CCCC4)oc2c1C	.	.	.	-42%	.
COCc1nnc(NC(=O)c2ccc(Cl)cc2[N+](=O)[O-])s1	16µM*	-9%	-3%	-23%	-1%
CCc1ccc(Nc2n[n+](-c3ccccc3)c(-c3ccc(C(=O)O)cc3)s2)cc1	32µM*	2%	45µM*	?	0%
COc1ccc(COC(=O)c2[nH]c3c(c2C)C(=O)CC(c2ccc(OC)c(OC)c2)C3)cc1 (centres undefined)	-31%[59 µM]	-18%	.	2%	1%
Cc1ccc(NNC2CC(=O)N(c3cccc(Cl)c3)C2=O)cc1 (centres undefined)	10µM*	-11%	-3%	20µM*	2%
C=CCc1c(C)nc(-c2ccccc2)nc1Nc1ccc(O)cc1	-11%[59 µM]	0%	-15%	-9%	7%
CN(C(=O)c1cc2nc(-c3ccco3)cc(C(F)(F)F)n2n1)C1CCCCC1	56µM*	-8%	50µM*	23%	-2%
CCCCn1nnnc1NCc1ccc(N2CCCC2)cc1	-40%[12.7 µM]	-5%	-20%	0%	-4%
Nc1nccnc1C(=O)OCC(=O)c1ccc[nH]1	50µM*	11%	.	-13%	0%

Screening data as filed in PubChem BioAssay.
